Screening data from PubChem BioAssay.
Hits are enriched below; roughly 19% of the tested compounds scored in any of these assays.
HT1080 IDH1KD tx: toxicity to HT-1080 IDH1 knockdown cells (counter line). HT-1080 IDH1 knockdown viability, ATP luminescence, 48 h. Potency, µM (top dose mostly 46.1 µM), for the others: at the highest dose activity, negative = toxicity, actives largely listed as cytotoxic. 360,000 compounds, 2% hits. AID 686971;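 also: potency is read from the fitted curve at half-maximal effect; 0% = DMSO wells and -100% = cell-free medium wells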
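After a 2 h attachment period, IDH1KD HT-1080 cells took pin-transferred compound for 48 h at 37 °C; ATP-based luminescence after 10 min room-temperature reagent incubation reported viability.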
IL-1B inflam inh: blocks inflammasome-driven IL-1 beta release. activity change, % at 57.5 µM. THP-1 LPS/ATP IL-1B secretion, AlphaLISA, 16 h; hits give low values. 360,000 compounds, 4.7% hits; in the data active = activity change below about -50%; inconclusive = mostly about -30% to -49%
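THP-1 cells pretreated 1 hr with compounds (up to 57.5 uM final), then stimulated with LPS (250 ng/mL final) plus ATP (1.25 mM final); secreted IL-1B measured by AlphaLISA after 16 hr, decreased signal indicating inhibition.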
TDP1 cell CPT: DT40-hTDP1 cell growth loss with CPT; chicken DT40 Tdp1-/-;hTDP1 cells + 20 nM CPT, ATP luminescence, 48 h; AID 686979; Potency, µM (top dose mostly 46.2 µM), without a hit: top-dose activity change, negative = growth inhibition, hits mostly inhibitors; 420,000 compounds, 12% hits; also: potency is read from the fitted curve at half-maximal effect; nearly all actives have a fitted effect of over 55% in size
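Chicken DT40 Tdp1-/- cells stably complemented with human TDP1 were seeded at 400 cells/well in medium containing 20 nM camptothecin, exposed to pin-transferred compounds, and grown at 37 °C for at least 48 hr. Viability was read as ATP luminescence.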
DT40 TDP1 no CPT: qHTS for Inhibitors of human tyrosyl-DNA phosphodiesterase 1 (TDP1): qHTS in cells in absence of CPT. 420,000 compounds, 15% hits. DT40 Tdp1-/- hTDP1 cells, no CPT, ATP luminescence, 48 h. Potency, µM (top dose mostly 46.2 µM), for inactives: top-dose activity change, negative = growth inhibition, actives largely listed as inhibitors; also: potency is read from the fitted curve at half-maximal effect; nearly all actives have a fitted effect of over 55% in size
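Compound effects on proliferation are scored in DT40 Tdp1-/-;hTDP1 cells in the absence of CPT. ATP levels (CellTiter-Glo luminescence) are recorded after a ≥48 hr, 37 °C incubation.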
HT1080NT lethal: kills 2HG-producing HT-1080-NT fibrosarcoma cells. HT-1080-NT fibrosarcoma viability, CellTiter-Glo ATP luminescence, 48 h. Potency, µM (doses to about 46.1 µM), inactives show at the highest dose activity, negative = less viability, usual class: cytotoxic. 360,000 compounds, 1.6% hits;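 also: NT is the 2HG producing partner of a matched IDH1 knockdown line; potency is read from the fitted curve at half-maximal effect; 0% = DMSO-treated cells and -100% = media-only wells without cells; nearly all actives have a fitted effect of over 55% in size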
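Toxicity toward the 2HG-producing NT line was scored as %Activity, normalised to DMSO and no-cell wells, from CellTiter-Glo luminescence after 48 hours' treatment.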
* marks the source's active call; other numbers are inactive results; ? = inconclusive; . = no result shown; ! = not confirmed by another sample. Unless noted, calls follow the shape of the dose curve; as a rule, active = well fitted curve in the direction sought with a large enough effect; inconclusive = small, poorly fitted or top-dose-only effect, or another doubt; inactive = no such curve, though single readings can be large; an effect the other way counts as inactive or inconclusive. Unless noted, % is scaled to controls: 0 for no effect and ±100 for the full control effect.

SMILES	HT1080 IDH1KD tx	IL-1B inflam inh	TDP1 cell CPT	DT40 TDP1 no CPT	HT1080NT lethal
Cc1ccc2nc(-c3cccc(S(=O)(=O)N4CC(C)OC(C)C4)c3)cn2c1 (configuration not stated)	-12%	-25	?	15µM*	-1%
CCc1cc(C(N)=S)ccn1	14%	0	-11%	7%	24%
Cc1ccc2[nH]c(=O)c3cc(C(=O)N4CCN(c5ccccc5)CC4)sc3c2c1	.	.	-16%	?	.
CN(C)S(=O)(=O)c1ccc(C(=O)Nc2ccnn2C2CCCCC2)cc1	-6%	11	?	16µM*	-10%
Cc1ccc(C(=O)Nc2nc(COc3ccccc3)cs2)s1	?	-87*	?	?	?
O=S(=O)(c1cccc(F)c1)N1CCc2sccc2C1c1ccc(OC(F)(F)F)cc1 (configuration not stated)	-23%	7	?	15µM*	?
O=C1NC(CCc2ccccc2)C(=O)N1CCOc1cccc(Br)c1 (configuration not stated)	0%	-8	-19%	-16%	8%
C[C@@H](C(=O)NCc1ccccn1)[C@H]1C[C@]1(C)[C@H](NC(=O)OCc1ccccc1)c1ccccc1	1%	-24	23µM*	16µM*	-9%
O=S(=O)(NC12CC3CC(CC(C3)C1)C2)c1ccc(F)cc1	?	16	?	?	-41%
C[C@@H]1CN([C@@H](C)CO)S(=O)(=O)c2ccc(Br)cc2O[C@H]1CN(C)C(=O)c1ccncc1	15%	26	1%	?	8%
COc1ccc(NC(=O)C(=O)c2cn(CC(=O)N3CCCC3)c3ccccc23)cc1OC	-23%	-27	16µM*	13µM*	-2%
Oc1c(Br)cc(Br)cc1/C=N/c1nccs1	-15%	24	?	18µM*	-13%
CCOc1ccc(N2C(=O)c3[nH]nc(-c4ccc(OC)cc4)c3C2c2cccs2)cc1 (configuration not stated)	.	.	23µM*	26µM*	.
O=C(OCn1ncc(Br)c(Br)c1=O)c1ccc(F)cc1	12µM*	-97*	1µM*	1µM*	21µM*
O=C(CN1C(=O)COc2ccc(S(=O)(=O)N3CCCCC3)cc21)NCCc1ccc(Cl)cc1	.	.	?	18µM*	.
CCC(C)NC(=O)C(Cc1ccccc1)n1cccc1 (configuration not stated)	0%	-16	-17%	-1%	-9%
CCc1ccc(Nc2nc3ccccc3c3nnc(C)n23)cc1	.	.	8.2µM*	10µM*	.
Cc1noc(NS(=O)(=O)c2ccc(NS(=O)(=O)c3ccc(C(C)(C)C)cc3)cc2)c1C	-6%	-7	-4%	-1%	-3%
CCCCCOc1ccc(C(=O)CCN2CCOCC2)cc1	?	-18	5.8µM*	8.2µM*	?
Clc1ccc(-c2nc3cnccn3c2Nc2ccc3c(c2)OCO3)cc1	-26%	64	?	21µM*	-22%
CCCCCCSc1cc(-c2nc3cnccn3c2NCc2ccccc2)ccc1OC	0%	0	?	?	-13%
COc1cccc(NC(=O)c2ccc3nc(Cc4ccccc4)oc3c2)c1	.	.	16µM*	16µM*	.
O=c1cc(N2CCCCC2)[nH]c(=O)n1C1CCCCC1	-1%	7	-19%	0%	-4%
Cc1ccc(Cl)cc1-n1ncc2c(NC3CCCCCC3)ncnc21	.	.	21µM*	21µM*	.
COc1cc(C2c3cc(O)c(OC)cc3CC(C(=O)O)C2CO)ccc1O (configuration not stated)	4%	9	6%	2%	2%
SMILES	HT1080 IDH1KD tx	IL-1B inflam inh	TDP1 cell CPT	DT40 TDP1 no CPT	HT1080NT lethal
COc1ccc(Nc2ncnc3c2cnn3Cc2ccccc2)cc1	-18%	-54*	?	?	?
COc1ccc(/C=N\NC(=O)c2c(C)nc3ccc(Br)cn23)cc1	0.58µM*	75	0.58µM*	0.73µM*	?
O=C(CCNC(=O)C1CCN(S(=O)(=O)c2ccccc2)CC1)Nc1cccc(C(F)(F)F)c1	-13%	-13	-39%	?	-5%
COc1ccccc1NS(=O)(=O)c1ccc2oc(SCC(C)=O)nc2c1	-15%	16	-6%	?	-3%
COc1cccc(CC2CC(=O)N(c3ccc4c(C)cc(=O)oc4c3)C2=O)c1 (configuration not stated)	3%	12	0%	-2%	3%
COc1ccc(S(=O)(=O)N2CCOCC2)cc1NC(=O)C1CC(=O)N(c2ccc3c(c2)OCCO3)C1 (configuration not stated)	9%	4	3%	-4%	4%
CCOCCCNC(=O)/C(C#N)=C/c1ccccc1F	15%	8	-11%	-30%	12%
COc1ccc(C2(C)NC(=O)N(CC(=O)NC(C)c3ccc(CC(C)C)cc3)C2=O)cc1 (configuration not stated)	-1%	-21	?	?	-3%
S=c1nn[nH]c2ccccc12	-12%	41	4%	-16%	0%
CCC(Sc1nc(-c2ccccc2)c(-c2ccccc2)[nH]1)C(=O)O (configuration not stated)	-11%	17	-15%	-16%	-9%
COC(=O)Nc1nc(C)c(C(=O)c2ccccc2)s1	?	26	8.2µM*	12µM*	?
CC(=O)Nc1cc(NC(C)=O)cc(-c2nc3ccccc3[nH]2)c1	22%	13	8.2µM*!	5.8µM*!	23%
Cc1cccc(NC(=O)C2CCN(S(=O)(=O)c3c(C)c(C)cc(C)c3C)CC2)n1	?	-89*	15µM*	16µM*	-25%
Cc1c(-c2ccc(Cl)cc2)c(=O)oc2c(CN3CCOCC3)c(O)ccc12	.	.	?	21µM*	.
O=C(Nc1cccc(S(=O)(=O)NC2=NCCCCC2)c1)c1cccnc1Cl	-4%	10	-18%	15%	10%
CCCCn1cnc2c(Sc3c([N+](=O)[O-])ncn3C)nc(N)nc21	?	-95*	-12%	?	-20%
CC1(C(=O)Nc2cccc(C(F)(F)F)c2)Cc2c(-c3ccc4c(c3)OCO4)ccnc2O1 (configuration not stated)	?	35	?	18µM*	?
